# Assay results as given in PubChem BioAssay AID590 (National Center for Advancing Translational Sciences (NCATS), 2007).
# The whole screen tested about 59,000 compounds, of which about 6,500 (11%) were called active. Another 15% or so got no clear call; they are omitted. Rule as the data show it: active = max dye-equivalent concentration above about 10 nM; inconclusive = mostly about 1.1 nM to 9.6 nM; inactive = weaker than that. For the sample, actives were picked, then their nearest neighbours and some compounds at random.
# Assay: qHTS Assay for Spectroscopic Profiling in A350 Spectral Region
# Details: Compound autofluorescence, 340/450 nm, Alexa 350 dye-equivalents; stronger effect = higher value
row,SMILES,max dye-equivalent concentration
1,Cc1ccc(N2CCN(c3ccc(C)cc3)C2c2ccccn2)cc1,inactive
2,CS(=O)(=O)N(CC(=O)N1CCN(c2cccc(Cl)c2)CC1)c1ccccc1,inactive
3,CC(Sc1nncs1)C(=O)NCc1ccc2c(c1)OCO2 (stereo not drawn),inactive
4,Cc1cc(N2CCN(Cc3ccc4c(c3)OCO4)CC2)n2ncnc2n1,inactive
5,O=c1[nH]nc(CSCc2ccccc2Cl)[nH]1,inactive
6,COc1ccc(OC)c(S(=O)(=O)N(C)CC(=O)N2CCN(c3ccccc3)CC2)c1,inactive
7,COc1ccc(CSc2nc(N3CCOCC3)c3c(c2C#N)CC(C)(C)OC3)cc1,34 nM (active)
8,CCCc1nc(-c2ccccc2O)n(-c2ccccc2)n1,inactive
9,CCC(=O)Nc1cccc(NC(=O)c2cccnc2)c1,inactive
10,COc1c(C)cccc1C(=O)Nc1cc(Cl)ccc1N1CCOCC1,inactive
11,COC(=O)c1c(NC(=O)c2cccs2)sc2c1CCCC2,65 nM (active)
12,Cc1ccc(C(=O)O)cc1S(=O)(=O)NCC1CCCO1 (stereo not drawn),inactive
13,C(=C\c1ccccc1)/CSc1nnc(-c2cccnc2)n1Cc1ccco1,inactive
14,COC(=O)[C@H](C)NC(=O)Nc1ccc(OC(F)(F)F)cc1,inactive
15,COc1ccc(C(=O)N2CCC3(CC2)CCN(c2ccccn2)CC3)cc1,inactive
16,Cn1nc(-c2ccc(N3CCOCC3)c(NC(=O)c3ccccc3)c2)c2ccccc2c1=O,inactive
17,O=C(OCC(=O)N1CCN(C(=O)c2ccco2)CC1)c1ccccc1Cc1ccccc1,inactive
18,NCC(=O)[C@@H](O)[C@H](O)[C@H](O)CO,inactive
19,O=C(NC12CC3CC(CC(C3)C1)C2)N1CCCC(CO)C1 (stereo not drawn),inactive
20,C/C(Cl)=C\Cn1c(Nc2cccc(C)c2)nc2c1c(=O)n(C)c(=O)n2C,inactive
21,CC(C)NC(=O)N1CC[C@@]2(CCCN(C(=O)c3cccc(F)c3)C2)C1,inactive
22,COc1ccccc1N1CCN(C(=O)CN(Cc2ccc(Cl)cc2)S(C)(=O)=O)CC1,inactive

row,SMILES,max dye-equivalent concentration
1,COc1ccc(N2C(=O)CN=C2Nc2cccc(C)c2C)cc1OC,inactive
2,CCCCN(CCCC)C(=O)CCS(=O)(=O)c1ccc2c(c1)n(C)c(=O)c(=O)n2C,inactive
3,COC(=O)N1CCC2(CCCN(c3ccncc3)C2)CC1,inactive
4,Cc1cc(N2CCCC2)n2nc(C)c(-c3ccccc3)c2n1,220 nM (active)
5,CCC(=O)N(Cc1cc2cc(OC)ccc2[nH]c1=O)c1ccccc1C,170 nM (active)
6,CC(=O)N1CCC2(CCCN(Cc3ccccc3)C2)CC1,inactive
7,Cc1cc(C)c2c(c1)cc(C)c1nnc(SCC(=O)Nc3cc(C)on3)n12,inactive
8,CCCn1c(SCC(=O)c2ccc3c(c2)OCCO3)nnc1C(C)C,inactive
9,O=C(c1c(Cl)nc2sccn12)N1CCCc2ccccc21,inactive
10,O=C(O)CCN1C(=O)CC2(CCCCC2)C1=O,inactive
11,O=C(NCCc1ccco1)c1nn(Cc2ccccc2)c(=O)c2ccccc12,inactive
12,Cc1ccc(S(=O)(=O)NCC(=O)OCC(=O)N2CCc3ccccc32)cc1,inactive
13,CCCS(=O)(=O)N1CCN(C(=O)c2cccs2)CC1,inactive
14,COCCNc1nc(-n2nc(C)cc2C)nc2sc3c(c12)CCCC3,1300 nM (active)
15,COCCn1c(=O)c(CCc2ccccc2)nc2cnc(N3CCNCC3)nc21,60 nM (active)
16,N#CCSc1nc2ccccc2c(=O)n1-c1ccccc1,inactive
17,CCC(=O)Nc1ccc2c(c1)nc(CCN1CCN(C)CC1)n2C,inactive
18,CCOC(=O)c1c(C)c(C(=O)NCCc2ccc(S(N)(=O)=O)cc2)c(C)n1CC,inactive
19,O=C(NC1CC2CCCC(C1)N2C(=O)N1CCCCC1)C1CCCCC1 (stereo not drawn),inactive
20,CN1CCN(c2ncncc2-c2ccc(C(=O)N(C)C)cc2)CC1,inactive
21,c1ccc(CSCCc2ccncc2)cc1,inactive
22,COc1ccc(-n2c(C)cc(C(=O)CSc3nnc(-c4cccs4)o3)c2C)cc1,inactive

row,SMILES,max dye-equivalent concentration
1,COc1ccc(Oc2ncc3nc(-c4ccc(F)cc4)c(=O)n(C)c3n2)cc1,inactive
2,CC(=O)OC(C)C[N+](C)(C)C (stereo not drawn),570 nM (active)
3,O=C(CSc1nnc(-c2cccnc2)n1Cc1ccco1)c1ccc(Cl)cc1,inactive
4,O=C(Nc1nncs1)c1ccccc1NS(=O)(=O)c1cccs1,520 nM (active)
5,O=C(Cn1nnc(-c2ccc3c(c2)OCO3)n1)NCc1ccco1,inactive
6,Cc1nc2cnc(Nc3ccccc3)nc2n(C[C@H]2CCCO2)c1=O,inactive
7,COc1ccc(OCC(=O)OCC(=O)Nc2ccc(S(=O)(=O)N3CCCCC3)cc2)cc1,inactive
8,Cc1ccc2[nH]c(=O)c(-c3nc4c(C)cccn4c3NCc3ccco3)cc2c1,inactive
9,Cc1nc(N2CCN(c3ncccn3)CC2)c2oc3ccccc3c2n1,inactive
10,Cc1cc(C(=O)COC(=O)c2cccs2)c(C)n1-c1c(C)n(C)n(-c2ccccc2)c1=O,inactive
11,Cc1cc2ccccc2n2c(SCC(=O)N3CCN(C(=O)c4ccco4)CC3)nnc12,inactive
12,Cc1cc(C)cc(N(C(C)C(=O)Nc2c(C)n(C)n(-c3ccccc3)c2=O)S(C)(=O)=O)c1 (stereo not drawn),inactive
13,COc1cccc2cc(C(C)N(CCCN3CCOCC3)C(=O)Nc3ccc(Cl)cc3)oc12 (stereo not drawn),inactive
14,O=C(CSc1nc2ncccc2[nH]1)Nc1ccc2c(c1)OCCO2,inactive
15,Cc1cccc(N(CC(O)CN(C)C)S(=O)(=O)c2ccccc2)c1 (stereo not drawn),inactive
16,C=CCn1c(N)c(S(=O)(=O)c2cccs2)c2nc3ccccc3nc21,5300 nM (active)
17,COCCNC(=O)c1ccccc1-c1nc(-c2ccccc2Cl)no1,inactive
18,O=C(NCc1ccccn1)c1cnc2sccn2c1=O,inactive
19,O=C(Nc1ccon1)c1cccc(Cl)c1,inactive
20,CC(C)OCCCNC(=O)C1CC(=O)N(C2CCCCCCC2)C1 (stereo not drawn),inactive
21,CCOC(=O)CCCNC(=O)CN1C(=O)NC(CCc2ccccc2)C1=O (stereo not drawn),inactive
22,CCOP1(=O)C=C(C(C)(C)C)OC1c1ccc(F)cc1 (stereo not drawn),inactive

row,SMILES,max dye-equivalent concentration
1,COc1ccc2[nH]c(=O)c(-c3noc(-c4ccc(F)cc4)n3)cc2c1,14 nM (active)
2,Cc1cc(C(=O)NCCCc2ccccc2)no1,inactive
3,CNC(=O)n1ccc(C(=O)N2CCCCC2)n1,inactive
4,CN(C(=O)COc1nnc(-c2cccs2)c(-c2cccs2)n1)c1ccccc1,inactive
5,COc1cc2c(cc1OC)C(c1ccncc1)CC(=O)N2 (stereo not drawn),inactive
6,Clc1ccc(C=Nc2ccc3c(c2)Cc2ccccc2-3)c(Cl)c1,inactive
7,Cc1cc(N2CCCCC2)nc2ccc(Cc3ccc4nc(N5CCCCC5)cc(C)c4c3)cc12,43 nM (active)
8,O=c1c(CCc2ccccc2)nc2cncnc2n1C1CC1,inactive
9,Fc1ccc2[nH]c3c(N4CCSCC4)ncnc3c2c1,13 nM (active)
10,CCC(C)n1[nH]c(=O)cc1N (stereo not drawn),inactive
11,O=C(O)Cc1ccc(NC(=O)c2cccs2)cc1,inactive
12,CCCn1c(SCC(=O)Nc2c(C)cccc2C)nnc1C(C)C,inactive
13,Cn1c(=O)cc(OCCCC(=O)N2CCN(c3ccccn3)CC2)c2ccccc21,inactive
14,O=C(c1ccccc1)N1CCN(C(=O)N2CCCCC2)CC1,inactive
15,O=C(CSc1nc2ccccc2o1)N1CCN(c2ccccc2)CC1,inactive
16,Cc1cc(=O)[nH]c(SCC(N)=O)c1C#N,inactive
17,CC(C)N1C(=O)C2C(C(=O)NC3CCCCC3)C3C=CC2(O3)C1C(=O)NC1CCCC1 (stereo not drawn),inactive
18,Cc1nc(NC(=O)CCC(=O)O)sc1C(=O)N(C)C,inactive
19,CC(C)NC(=O)N1CCCC2(CCN(C(=O)c3cccn3C)CC2)C1,inactive
20,c1cnc(NC2C3CC4CC(C3)CC2C4)nc1 (stereo not drawn),inactive
21,COc1ccc(N2C(=O)c3cccc4cccc(c34)C2=O)nn1,160 nM (active)
22,CC(=O)O[C@]1(C(C)=O)CC[C@@H]2[C@@H]3C=C(C)C4=CC(=O)CC[C@@]4(C)[C@H]3CC[C@]21C,inactive

row,SMILES,max dye-equivalent concentration
1,CCOC(=O)CSc1nnc(CNC(=O)c2cccs2)n1-c1ccccc1,inactive
2,C=C(C)COc1ccc(-c2n[nH]c(C)c2-c2ccccc2OC)c(O)c1,inactive
3,COC(=O)c1ccc(C2NC(=O)NC(C)=C2C(=O)N(C)C)cc1 (stereo not drawn),inactive
4,COc1ccc(-c2c3c(=O)n(C)c(=O)n(C)c3cn2NC(C)=O)cc1,2600 nM (active)
5,COC(=O)c1ccc(CSc2nc3ccccc3c(=O)n2-c2cccc(OC)c2)o1,inactive
6,CCNc1nc(N)nc(Oc2ccc(OCC)nn2)n1,inactive
7,Cc1cnc(CNc2cc(-c3c(C)noc3C)ncn2)cn1,22 nM (active)
8,Cc1c(C)c2cc3c4c(oc3c(C)c2oc1=O)CCCC4,25 nM (active)
9,Cc1ccsc1C(=O)OCC(=O)c1cc2ccccc2o1,inactive
10,CC(C)C(c1nnnn1CCc1ccccc1)N1CCN(C(=O)c2ccco2)CC1 (stereo not drawn),inactive
11,Cc1ccc(S(=O)(=O)C(C#N)c2nc3ccccc3nc2N2CCCC2)cc1C (stereo not drawn),190 nM (active)
12,COc1ccc(-c2ccc(-c3noc(-c4ccncc4)n3)c(OC)n2)cc1,24 nM (active)
13,CC(C)CNC(=O)c1cc(-c2ccc(Br)cc2)on1,inactive
14,CN(C)C(=O)c1ccc(-c2cncnc2NC2CCNCC2)cc1,inactive
15,CCC(C(=O)NC1CCCC1)N(C(=O)c1snc(C(N)=O)c1N)c1ccc2c(c1)OCCO2 (stereo not drawn),inactive
16,CCOC(=O)c1cc(-c2ccc(Cl)s2)nc2c1c(C)nn2C,240 nM (active)
17,O=C(O)c1ccc(C(=O)c2ccccc2C(=O)O)cc1C(=O)O,inactive
18,CN(C(=O)c1ccno1)c1nnc(-c2cccnc2)s1,inactive
19,CC1=C(C(=O)Nc2ccccc2)C(c2cccs2)C(C#N)=C(SCC#N)N1 (stereo not drawn),inactive
20,CC(C)(C)OC(=O)c1c(N)n(CCCN2CCCC2=O)c2nc3ccccc3nc12,9100 nM (active)
